# Assay outcomes from PubChem BioAssay.
# eIF4E-4G inh = inhibitors of eIF4E and eIF4G interaction in translation initiation | P63073+Q04637 | TR-FRET eIF4E-eIF4GI(517-606) binding, 2 h | inhibition, % at 21.7 µM | actives 0.37% (n = 220,000);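 active means inhibition above about 30%, limit read from the data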
# MLLE-PAM2 inh = inhibitors of microRNA-mediated deadenylation, human PABP1 MLLE binding; GST-MLLE / FITC-PAM2 fluorescence polarization; actives 0.36% (n = 360,000); inhibition, % at 20 µM; P11940; AID 588489; in the data active means inhibition above about 35%, passing the limit was not always enough
# Target sequence (P11940 whole entry, looked up): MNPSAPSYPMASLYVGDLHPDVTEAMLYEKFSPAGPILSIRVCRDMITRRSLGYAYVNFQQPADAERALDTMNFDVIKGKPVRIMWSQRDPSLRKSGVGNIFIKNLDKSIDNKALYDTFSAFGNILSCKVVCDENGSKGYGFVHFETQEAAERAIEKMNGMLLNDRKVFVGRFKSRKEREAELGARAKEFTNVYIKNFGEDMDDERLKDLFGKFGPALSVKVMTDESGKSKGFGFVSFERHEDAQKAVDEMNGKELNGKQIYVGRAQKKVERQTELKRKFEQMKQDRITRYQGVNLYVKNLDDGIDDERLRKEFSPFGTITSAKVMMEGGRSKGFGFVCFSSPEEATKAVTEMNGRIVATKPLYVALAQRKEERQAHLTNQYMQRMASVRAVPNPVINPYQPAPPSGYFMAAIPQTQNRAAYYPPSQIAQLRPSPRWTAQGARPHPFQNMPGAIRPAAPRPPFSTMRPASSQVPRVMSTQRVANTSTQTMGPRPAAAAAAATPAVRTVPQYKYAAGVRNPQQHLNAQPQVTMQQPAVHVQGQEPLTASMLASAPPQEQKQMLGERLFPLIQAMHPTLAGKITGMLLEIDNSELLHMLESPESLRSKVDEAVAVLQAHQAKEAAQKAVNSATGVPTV
# PABP FP inh = blocks human PABP binding to poly(A) RNA | P11940 | fluorescence polarization | inhibition, % at 35 µM | actives 1% (n = 290,000) | AID 2014;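 further: calls also rest on retests at 20 µM and on dose response follow-up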
# PERK inh = blocks human PERK kinase | Q9NZJ5 | CHO PERK-DD fusion, SEAP luminescence translation reporter | inhibition, % at 5.6 µM | actives 0.17% (n = 220,000);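 active means inhibition above the mean inhibition of all tested compounds plus 3 SD, set separately per screening campaign, cut at about 2.9% in these data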;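 further: PERK kinase domain activated by AP20187 dimerizer at 100 nM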
# eIF4H FP inh = inhibitors of RNA binding by human eIF4H; inhibition, % at 35 µM; AID 2012; eIF4H fluorescence polarization binding assay; Q15056; actives 0.94% (n = 290,000);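 further: calls also rest on retests at 20 µM and on dose response follow-up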
# A number is an active result; – = inactive; ? = inconclusive; · = no result given; + = active, no number; ! = not active in a repeat; [ ] = another dose, or the depositor's remark. An excerpt weighted towards active compounds, which were near 1.6% of everything screened. Unless noted, how the calls were made is not given here.
SMILES,eIF4E-4G inh,MLLE-PAM2 inh,PABP FP inh,PERK inh,eIF4H FP inh
CC(COc1ccccc1)N(CCCl)Cc1ccccc1 (stereo not drawn),–,–,50,–,+
N#CC1=C(N)NC(=S)C(C(N)=O)C1c1ccccc1F (stereo not drawn),–,46.3,–,–,–
O=C1N/C(=C/c2cccn2-c2ccccc2)C(=O)N1Cc1ccc(F)cc1,–,–,54,–,+
Cc1ccc(CNC(=O)c2cc3c(=O)n4ccccc4nc3n(Cc3ccco3)c2=N)cc1,·,–,40.9,·,56.4
CC(=O)Nc1ccc2ccc3cccc4ccc1c2c34,–,–,–,–,60
O=C(O)C(SC(C(=O)O)c1ccccc1)c1ccccc1 (stereo not drawn),·,–,·,·,·
Cc1cc2c(c(=O)o1)C(c1ccc([N+](=O)[O-])o1)C(C#N)=C(N)O2 (stereo not drawn),–,–,62,–,93
O=C(O)c1ccccc1C(=O)NCC(O)COCC1CC=CCC1 (stereo not drawn),–,–,–,–,–
Cc1ccc(N=c2ssnc2Cl)cc1,72[fluorescence artefact?],–,–,–,–
Cc1oc(-c2ccc(F)cc2)cc1-c1nn2c(-c3ccoc3C)nnc2s1,·,–,63,·,80
Cn1c(SCn2nnc3ccccc3c2=O)nc2ccccc2c1=O,–,·,–,–,–
CCN(CC)S(=O)(=O)c1ccc(C(=O)NCC(=O)NCCCc2ccccc2)cc1,·,–,–,·,–
CCCCCCNC(=O)N[C@H](C(=O)NCCC[C@H]1CN2C(=NC[C@H]2C)N1CCC(c1ccccc1)c1ccccc1)C(C)O (stereo partly drawn),53,·,–,·,–
C=CCC1(CC=C)CCCN1C(=O)C1CCC(=O)N(CCc2ccc(OC)cc2)C1 (stereo not drawn),·,–,–,·,–
Cc1nc2nc(-c3ccccc3)cc(=O)n2[nH]1,–,–,–,3.0,–
O=C(CN1CCOCC1)Nc1ccc(Cl)cn1,·,–,–,·,–
Cc1coc2cc3oc(=O)c(CCC(=O)N4CCC(C(=O)O)(c5ccccc5)CC4)c(C)c3cc12,·,–,–,·,–
c1csc(-c2nnsc2-c2nc3ccccc3[nH]2)c1,–,–,90,–,69
Nc1nonc1C(=O)N/N=C/c1ccc(-c2cccc(C(=O)O)c2)o1,–,·,–,–,55
CCCCn1c(SCC(=O)NNC(=O)c2ccccc2)n[nH]c1=O,·,–,·,·,·
C[C@H](CO)N1C[C@H](C)[C@@H](CN(C)S(=O)(=O)c2cn(C)cn2)Oc2c(NS(=O)(=O)c3ccc(F)cc3)cccc2C1=O,·,–,·,·,·
Cc1ccccc1OCCc1c(C)[nH]c(=S)[nH]c1=O,–,–,–,–,–
Cc1ccc(SCC(=O)c2ccc(CC(=O)O)s2)cc1,–,–,–,–,74
CN1CCc2c(sc(/N=C/c3cccs3)c2C(N)=O)C1,–,–,?,–,?
N#CC1=C(N)NC(=S)C(C(N)=O)C1c1ccc(Cl)cc1Cl (stereo not drawn),–,–,–,–,–
SMILES,eIF4E-4G inh,MLLE-PAM2 inh,PABP FP inh,PERK inh,eIF4H FP inh
O=C(COC(=O)CCC1CCCC1)Nc1ccccc1Sc1ccccc1,–,–,–,2.9,–
CC(=O)c1ccc2c(c1)Nc1ccccc1S2,–,–,77,–,67
COc1ccc(NC(=O)Nc2sc(NS(=O)(=O)c3ccccc3)nc2C)cc1,–,40,–,–,–
CCC(=O)NCc1c(Cl)cccc1-n1cccc1,–,–,–,–,–
CC(C)Cc1ccc(CN2C(C)C(=O)N(Cc3cn(Cc4ccco4)nn3)CCS2(=O)=O)cc1 (stereo not drawn),·,–,·,·,·
C=CCNC(=O)COc1cc(C)ccc1C,40,–,–,–,–
COc1ccc(-c2nn3c(-c4ccco4)nnc3s2)cc1OC,·,–,–,–,–
COc1ccccc1NC(=O)c1sc2nc(Cc3ccccc3)cc(C(F)(F)F)c2c1N,–,–,113.3,–,65.3
FC(F)(F)c1ccccc1Cc1c(-c2cccc(Br)c2)nc2ccc(Cl)cn12,·,–,·,·,·
O=C(c1cc2c(s1)CCCC2)N1CCN(Cc2ccc3c(c2)OCO3)CC1,–,–,–,–,–
CCC(CC)C1C(C#N)=C(N)Oc2cc(C)oc(=O)c21 (stereo not drawn),–,–,–,–,–
CC1=NC(=O)C(N=Nc2cccc(C(=O)O)c2)N1c1ccccc1 (stereo not drawn),–,–,64.7,–,13.4
CC(NS(=O)(=O)c1ccc2c(c1)oc(=O)n2C)c1ccccc1 (stereo not drawn),·,–,65,·,–
COc1ccc([N+](=O)[O-])cc1NC(=O)CS(=O)(=O)c1ccc(C)cc1,–,–,–,–,–
Cc1ccc(S(=O)(=O)N/N=C/c2ccc(C#N)cc2)cc1,·,–,–,·,–
CCCNc1cc(=S)nc(N)[nH]1,–,41.9,?,–,?
Cc1c(Cl)cnc(NC(=O)COC(=O)/C=C/c2ccco2)c1Cl,·,–,·,·,·
O=C1/C(=C\c2ccc(O)c(O)c2)C(c2ccccc2)=NN1c1ccccc1,–,–,40.7,–,–
COc1cc(/C=N/NC(=O)CSc2n[nH]c(=O)[nH]c2=O)cc(OC)c1O,–,–,52,–,–
O=[N+]([O-])c1ccc(N/N=C\c2ccccc2OCc2ccccc2)cc1,–,–,74,–,23
O=C(N/N=C\c1ccc(Cl)s1)C1COc2ccccc2O1 (stereo not drawn),–,–,–,–,–
CC(=O)NC(=S)Nc1ccc(NC(=S)NC(=O)/C=C/c2ccco2)cc1,–,–,·,–,·
CC(=O)NCc1c(Cl)cccc1-n1cccc1,–,–,–,3.3,–
Cc1ccc(NC(=O)c2cc(-n3cnnc3)ccc2Cl)cc1,–,–,–,–,–
CN1CCc2c(sc(/N=C/c3ccco3)c2C(N)=O)C1,–,–,57,–,68
SMILES,eIF4E-4G inh,MLLE-PAM2 inh,PABP FP inh,PERK inh,eIF4H FP inh
CC(NC(=O)C1CCN(C(=O)Nc2ccccc2)CC1)c1ccccc1Cl (stereo not drawn),·,–,·,·,·
O=C(COc1ccccc1)Nc1nnc(-c2ccco2)o1,–,–,+,–,–
COc1ccccc1CNC(=O)CN1C(=O)NC2(CCOc3ccccc32)C1=O (stereo not drawn),·,–,·,·,·
CCCCCCc1cc2cc(C(N)=O)c(=N)oc2cc1O,–,·,108,–,96
COc1ccc(NC(=O)c2sc3nc(Cc4ccccc4)cc(C(F)(F)F)c3c2N)cc1OC,–,–,–,–,–
C=CCNC(=S)NNC(=O)c1ccco1,–,–,–,–,–
c1cncc(-c2nnc(SCc3nc4ccccc4[nH]3)o2)c1,–,–,–,–,–
Cc1c(C)c2ccc(OCC(=O)NCCN3CCOCC3)c(C)c2oc1=O,·,–,–,·,–
COc1ccc(C(=O)OCC(=O)NCc2ccco2)cc1OC,–,–,–,–,89
CC1CCCCN1C(=O)Cn1nnc(-c2cccnc2)n1 (stereo not drawn),–,49.1,–,–,?
